From PubChem BioAssay
Calls of active or inactive are those of the source. Unless noted, the rule behind the calls is not given here.

Assays:
[1] = A549 cell viability effects, profiling panel, calcein-AM fluorescence, 48 h, basal (AID 1162); details: higher = more signal; note: test concentration not given here
[2] = adipocyte viability effects, profiling panel, cell-based, 3T3-L1 adipocytes, calcein-AM fluorescence, 48 h, basal (AID 1163); details: 3T3-L1 adipocytes viability, higher = more signal; note: test concentration not given here
[3] = HepG2 cell viability effects, profiling panel, calcein-AM fluorescence, 48 h, basal (AID 1164); details: higher = more signal; note: test concentration not given here
[4] = MM1S cell viability effects, profiling panel, calcein-AM fluorescence, 48 h, basal (AID 1165); details: higher = more signal;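 note: viability of MM1S multiple myeloma cells under basal unstimulated conditions; test concentration not given here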
[5] = basal RPMI8226 viability, no added stimulus, profiling panel, cell-based, calcein-AM fluorescence, 48 h, PK04 Diversity Set (AID 1166); details: RPMI8226 myeloma viability, higher = more signal;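 note: cells grown under basal conditions without added stimulus; test concentration not given here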
[6] = basal HepG2 mitochondrial membrane potential changes, profiling panel, cell-based, JC-1 fluorescence, 24 h, 100 nL compound (AID 1167); details: higher = more signal; note: test concentration not given here
[7] = basal 3T3-L1 adipocyte mitochondrial potential changes, profiling panel, cell-based, JC-1 fluorescence, 3T3-L1 adipocytes, 24 h, 100 nL compound (AID 1168); details: JC-1 mitochondrial fluorescence, higher = more signal, called active from +8 up or from −8 down; note: test concentration not given here
[8] = basal RPMI8226 mitochondrial membrane potential changes, profiling panel, cell-based, JC-1 fluorescence, 24 h, 100 nL compound (AID 1169); details: RPMI8226 myeloma, JC-1 mitochondrial potential fluorescence, higher = more signal; note: test concentration not given here
[9] = basal MM1S mitochondrial membrane potential changes, profiling panel, cell-based, JC-1 fluorescence, 24 h, 100 nL compound (AID 1170); details: higher = more signal; note: test concentration not given here
[10] = A549 lung cancer cell viability effects, profiling panel, resazurin fluorescence, 24 h, PK04 Diversity Set (AID 1171); details: higher = more signal, called active from +8 up or from −8 down; note: test concentration not given here
[11] = HepG2 liver cancer cell viability effects, profiling panel, resazurin fluorescence, 24 h, PK04 Diversity Set (AID 1172); details: higher = more signal; note: test concentration not given here
[12] = basal S. cerevisiae growth modulation, no modifier, primary screen, OD600, strain BY4716, 24 h, basal condition (AID 1173); details: OD600, 24 h, higher = more signal, called active from +8 up or from −8 down
[13] = MM1S myeloma cell viability, profiling panel, resazurin fluorescence, basal, 24 h, PK04 Diversity Set (AID 1174); details: higher = more signal, called active from +8 up or from −8 down;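 note: MM1S multiple myeloma cell line; test concentration not given here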
[14] = target: Dihydroorotate dehydrogenase (quinone), mitochondrial (Plasmodium falciparum (isolate 3D7)) (UniProt Q08210); experiment: PfDHODH enzyme inhibitors, primary screen, biochemical, C-terminal His tag, absorbance 600 nm (AID 1175); details: DCIP absorbance 600 nm, higher = more signal, called active from +8 up or from −8 down;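 note: recombinant parasite enzyme with a five histidine tag at its C terminus; test concentration not given here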
[15] = P. aeruginosa biofilm formation inhibitors, primary screen, strain PAO1, LB-PBS medium, absorbance 600 nm (AID 1176); note: test concentration not given here; details: P. aeruginosa PAO1 growth/biofilm, A600, 12 h; higher = more signal
[16] = S. cerevisiae RM11-1a growth modifiers, primary screen, strain RM11-1a, OD600, basal, 24 h (AID 1177); details: OD600, 24 h, higher = more signal, called active from +8 up or from −8 down;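 note: cultures grown under basal conditions with no added stressor; test concentration not given here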
[17] = E. coli acrAB mutant growth effects, primary screen, E. coli filamentation inducers, strain DRC39, OD650, 24 h (AID 1178); details: higher = more signal, called active from +8 up or from −8 down;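 note: growth measured as culture turbidity by optical density at 650 nm; test concentration not given here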
[18] = E. coli acrAB mutant growth effects, primary screen, E. coli filamentation inducers, strain DRC39, OD650, 48 h (AID 1179);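 note: screen aims at cell division blockers that make cells filament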; details: E. coli DRC39 delta-acrAB growth, higher = more signal, called active from +8 up or from −8 down
[19] = RPMI8226 myeloma cell viability, profiling panel, resazurin fluorescence, basal, 24 h, PK04 Diversity Set (AID 1180); details: higher = more signal;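 note: RPMI8826 multiple myeloma cell line at 5000 cells per well; test concentration not given here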
[20] = target: E3 ubiquitin-protein ligase XIAP (Homo sapiens) (UniProt P98170); experiment: XIAP binders, primary screen, biophysical, small-molecule microarray, fluorescence 635 nm (AID 1181); details: small-molecule microarray binding, higher = more signal;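 note: score merges 667 nm emission and signal to noise over triplicate slides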
Chain of E3 ubiquitin-protein ligase XIAP (Homo sapiens) (P98170 whole entry, looked up): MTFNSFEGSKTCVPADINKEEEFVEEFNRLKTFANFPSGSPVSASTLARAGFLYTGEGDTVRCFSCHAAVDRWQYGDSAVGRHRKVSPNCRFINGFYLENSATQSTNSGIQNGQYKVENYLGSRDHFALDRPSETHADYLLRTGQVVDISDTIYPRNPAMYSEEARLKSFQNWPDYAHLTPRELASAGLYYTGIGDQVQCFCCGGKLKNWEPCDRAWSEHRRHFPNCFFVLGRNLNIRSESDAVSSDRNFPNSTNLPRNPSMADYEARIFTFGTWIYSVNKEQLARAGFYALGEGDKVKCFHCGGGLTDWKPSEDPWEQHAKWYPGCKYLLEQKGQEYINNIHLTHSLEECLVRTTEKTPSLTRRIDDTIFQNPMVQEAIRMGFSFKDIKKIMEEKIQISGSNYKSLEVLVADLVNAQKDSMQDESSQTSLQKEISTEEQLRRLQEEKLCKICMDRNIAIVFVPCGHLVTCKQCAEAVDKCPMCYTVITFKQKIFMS

Chain of Dihydroorotate dehydrogenase (quinone), mitochondrial (Plasmodium falciparum (isolate 3D7)) (Q08210 whole entry, looked up): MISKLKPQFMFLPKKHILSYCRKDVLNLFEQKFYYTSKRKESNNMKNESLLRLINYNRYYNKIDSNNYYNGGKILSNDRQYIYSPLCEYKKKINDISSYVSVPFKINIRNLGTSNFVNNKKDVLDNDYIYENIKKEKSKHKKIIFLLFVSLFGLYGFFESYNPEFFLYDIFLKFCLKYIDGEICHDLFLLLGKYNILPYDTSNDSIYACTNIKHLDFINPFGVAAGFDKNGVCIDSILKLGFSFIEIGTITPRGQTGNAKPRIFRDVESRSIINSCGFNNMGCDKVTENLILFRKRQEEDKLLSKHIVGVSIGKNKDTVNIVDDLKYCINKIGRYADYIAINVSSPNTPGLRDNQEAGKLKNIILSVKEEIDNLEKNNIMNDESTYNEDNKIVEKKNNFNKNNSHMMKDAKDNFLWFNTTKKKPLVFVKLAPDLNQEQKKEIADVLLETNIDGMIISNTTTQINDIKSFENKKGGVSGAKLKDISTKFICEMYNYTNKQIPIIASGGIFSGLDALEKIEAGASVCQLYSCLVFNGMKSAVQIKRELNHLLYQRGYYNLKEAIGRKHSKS

Structure (SMILES)	z-score [1]	z-score [2]	z-score [3]	z-score [4]	z-score [5]	z-score [6]	z-score [7]	z-score [8]	z-score [9]	z-score [10]	z-score [11]	z-score [12]	z-score [13]	composite z-score [14]	z-score [15]	z-score [16]	z-score [17]	z-score [18]	z-score [19]	composite z-score [20]
CC(C)(C)N1C(=O)[C@H]2[C@H]3[C@H](O)[C@H](O)CC(=NOCc4ccccc4)[C@H]3CC[C@H]2C1=O	0.156	-0.503	-1.11	0.166	-0.946	-0.736	0.536 (inactive)	-0.492	0.0361	0.727 (inactive)	-0.211	-0.565 (inactive)	0.0488 (inactive)	-0.192 (inactive)	-0.237 (inactive)	-0.786 (inactive)	0.184 (inactive)	0.332 (inactive)	0.237	-0.102
CCN1C(=O)[C@@H]2[C@H]3C(=CC[C@@H]2C1=O)C1(OCCCO1)[C@H]1O[C@H]1[C@H]3O	-4.56	-1.03	-4.61	-3.56	-3.24	-3.62	-5.63 (inactive)	-1.04	-3.04	-3.14 (inactive)	-2.61	-9.39 (active)	-8.78 (active)	-18.3 (active)	2.64 (inactive)	1.15 (inactive)	-0.124 (inactive)	-0.985 (inactive)	-5.89	-0.141
COc1ccc(O[C@H]2C=C[C@@H](c3ccccc3)O[C@@H]2CON=C(C)CCN2CCc3nc(-c4ccccc4)c(-c4ccccc4)cc3C2)cc1	0.437	0.133	0.59	-1.65	-0.439	4.95	-1.39 (inactive)	0.965	-0.214	0.621 (inactive)	0.449	-0.606 (inactive)	-0.159 (inactive)	0.503 (inactive)	0.135 (inactive)	1.21 (inactive)	-0.166 (inactive)	-1.89 (inactive)	0.382	-0.0536
C=CC[C@@H]1C=C[C@H](ON=C2[C@H]3CCn4c(=O)n(-c5ccccc5)c(=O)n4[C@H]3[C@H](O)[C@@H]3O[C@H]23)[C@@H](CO)O1	-0.547	-0.203	-0.683	-1.21	-0.997	-0.568	-1.65 (inactive)	-0.172	0.0203	-0.674 (inactive)	-0.684	0.695 (inactive)	-0.646 (inactive)	0.329 (inactive)	0.675 (inactive)	0.779 (inactive)	0.207 (inactive)	-0.104 (inactive)	-0.331	-0.0663
CC(C)(C)N1C(=O)[C@H]2[C@H]3[C@H](O)[C@H](O)CC(=NO[C@@H]4O[C@H](CO)[C@@H](O)[C@H](O)[C@H]4O)[C@H]3CC[C@H]2C1=O	-2.09	1.08	-2.16	-2.93	-3.96	-1.68	-1.81 (inactive)	-0.344	-0.447	-0.817 (inactive)	-0.849	-1.3 (inactive)	-0.623 (inactive)	-0.982 (inactive)	1.15 (inactive)	0.339 (inactive)	-0.341 (inactive)	-1.45 (inactive)	-0.817	-0.142
